The text below walks through data of PubChem BioAssay (NCATS).

Records with an inconclusive call do not appear. Values without a mark were called inactive. Active and inactive are the calls of the source. Unless noted, calls follow the shape of the dose curve; as a rule, active = well fitted curve in the direction sought with a large enough effect; inconclusive = small, poorly fitted or top-dose-only effect, or another doubt; inactive = no such curve, though single readings can be large; an effect the other way counts as inactive or inconclusive. Starred links: 1 amine or outer side, 2 acyl side, 3 side chain; linkers in the order of their positions; H or OH if unused. Positions of bridges follow the written chain, without caps; N, C: chain ends. Non-standard residues stand in square brackets, D forms with d. Residues, ends and D or L forms follow the SMILES beside them. ξ: configuration not given here. *: point of attachment. X3 = C[C@@H](Oc1ccc([C@H](N[*:1])C(=O)[*:2])cc1)[C@]1(/C=C\C(=O)[*:3])CO1; d(aIle) = CC[C@H](C)[C@@H](N)C(=O)O; X2 = CC(C)[C@@H](O)C(C)C(=O)*; ξNMeF = CNC(Cc1ccccc1)C(=O)O; ξT = CC(O)C(N)C(=O)O; ξS = NC(CO)C(=O)O

Assay [1] in a line: HEK-293 Cancer Cell Toxicity qHTS against the NCATS CANVASS Library (AID 1347355). Also: nearly all actives have a fitted effect of over 65% in size. Also: potency is read from the fitted curve at half-maximal effect. As to outcome: series mostly up to about 46 µM. The procedure, abridged:
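Luminescent ATP read-out (CellTiter-Glo, 15min at room temperature) measures survival after cells face an 11-point compound series for 72 hours at 37 degrees C/5% CO2.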
(In qHTS, concentration-response curves come from the screen itself.)

The test system of assay [2] is NAD(P)H diaphorase (Clostridium kluyveri). Description: Diaphorse counterscreen qHTS: Assay Interference Panel against the NCATS CANVASS Library (AID 1347362). The method, boiled down:
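Clostridium kluyveri diaphorase in PBS with 0.01% Tween-20 was preincubated 15 min at room temperature in the dark with compounds (11-point series). Resorufin fluorescence (ex 525/20, em 598/25) was read 5 min after adding resazurin/NADH.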

The nature of assay [3]: qHTS for Hypoxia signaling pathway (HIF-1) antagonists against the NCATS CANVASS Library (AID 1347374). Also: nearly all actives have a fitted effect of over 60% in size. Also: potency is read from the fitted curve at half-maximal effect. The procedure, abridged:
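HRE-bla ME-180 cells in medium with 0.5% dialyzed FBS received compounds (11-point series) plus CoCl2 (60 uM addition stock) for 17 hrs at 37C. Beta-lactamase activity read with CCF4 (405 nm ex, 460/530 nm em); CellTiter-Glo viability measured in same wells.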

Assay [4] can be described thus: qHTS assay for small molecule disruptors of mitochondrial membrane potential screened against the NCATS CANVASS Library (AID 1347389). Also: nearly all actives have a fitted effect of over 60% in size. Also: potency is read from the fitted curve at half-maximal effect. The method, boiled down: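 HepG2, 2,000 cells/well, attached overnight; compound 1 hr, 37C, 5% CO2; Mito-MPS dye 30 min, 37C; fluorescence 535 nm (monomer) and 590 nm (aggregate); decreased 590/535 ratio = depolarization.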
Assay [5] is described as follows: qHTS for inhibitors of Wild type Zika virus screened against the NCATS CANVASS Library (AID 1347396). Also: potency is read from the fitted curve at half-maximal effect. The procedure, abridged:
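Vero 766 (African green monkey) cells, 1000 per well, attached overnight, then compounds were added in an 11-point series before wild-type Zika virus infection. After 72 h at 37C, cell viability was read as CellTiter Glo luminescence.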

Assay [6] can be described thus: Viability qHTS for inhibitors of the SERCaMP assay screened against the NCATS CANVASS Library (AID 1347400). Also: nearly all actives have a fitted effect of over 70% in size. Also: potency is read from the fitted curve at half-maximal effect. The procedure, abridged: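 SH-SY5Y SERCaMP MJH297 cells, 1000/well; 4 h settle, 37C/5% CO2; pin-transferred cpds; 48 h; CellTiter-Glo lum. Pos ctrl bortezomib 0.0001 - 4.6 uM.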
Assay [7] in a line: qHTS for inhibitors of Rabies Virus screened against the NCATS CANVASS Library (AID 1347402; calls by dose curve; also: series mostly up to about 46 µM).
Assay [8] in a line: KB-8-5-11 Cancer Cell Toxicity qHTS against the NCATS CANVASS Library (AID 1347364). Also: nearly all actives have a fitted effect of over 75% in size. Also: potency is read from the fitted curve at half-maximal effect. The method, boiled down:
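Plate 500 KB-8-5-11 cells per well in DMEM + 10% FBS, add compounds by pin transfer, incubate 72 hr at 37C. Add CellTiter-Glo, wait 10 minutes at room temperature, read luminescence.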

Assay [9] can be described thus: KB-3-1 Cancer Cell Toxicity qHTS against the NCATS CANVASS Library (AID 1347366). Also: nearly all actives have a fitted effect of over 75% in size. Also: potency is read from the fitted curve at half-maximal effect. The procedure, abridged: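 Luminescence from CellTiter-Glo (10 min, room temperature) measured KB-3-1 viability after 72 hr compound exposure at 37C. Cells were seeded at 500/well and tested in an 11-point series.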
Assay [10] is described as follows: qHTS for Inflammasome Signaling Inhibitors: IL-1-beta AlphaLISA screen against the NCATS CANVASS Library (AID 1347379).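 Also: human THP-1 cells primed with LPS then triggered with ATP.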 The procedure, abridged:
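THP-1 cells pretreated 1 hr with compound (up to 57.5 uM final), then stimulated with LPS (250 ng/mL final) and ATP (1.25 mM final). Secreted IL-1B measured by AlphaLISA after 16 hr; glyburide as positive control.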

As to `CC[C@@H]1CN2CCc3c([nH]c4cccc(OC)c34)[C@@H]2C[C@@H]1/C(=C\OC)C(=O)OC`, the Potency is 18.7 µM (active) in [1] and 4.67 µM (active) in assay [4]. Further, the Potency result in [2], in assay [3], in [5] and in assay [6] was “inactive” in each case. Further, the call in [7] was inactive.
`C=CC(C)(C)[C@@]12C[C@H]3C(=O)N/C(=C\c4cnc[nH]4)C(=O)N3[C@@H]1Nc1ccccc12`: the Potency entry in assay [1], in assay [2], in [8], in assay [9], in assay [3] and in assay [10] was “inactive” each time. Further, the Potency entry in assay [4], in [5] and in [6] was “inactive” in each case. Moreover, the outcome in [7] was inactive.
`C/C(=C\[C@H](C)C(=O)C[C@H](O)CC1CC(=O)NC(=O)C1)[C@@H]1OC(=O)/C=C/CC/C=C/C=C/[C@@H]1C`: the Potency in [1] was 0.148 µM (active); in assay [8] it was 2.35 µM (active); in [9], 1.48 µM (active); in [3] it was 0.0375 µM (active); in [10], 2.43 µM (active); in assay [6] it was 0.538 µM (active). The Potency result in assay [4] and in assay [5] was “inactive” throughout.
As for `C[N+](C)(C)CCc1c[nH]c2ccccc12`, the Potency entry in [1], in [2], in assay [8], in assay [9], in assay [3] and in [10] was “inactive” in each case. Further, the Potency result in assay [4], in assay [5] and in assay [6] was “inactive” in each case. Also, the compound was called inactive in assay [7].
As to `C[C@]12CC(O)C3[C@@H](CC[C@@H]4C[C@@H](O)CC[C@]34CO)[C@@]1(O)CC[C@@H]2C1=CC(=O)OC1` (some centres not stated), the Potency is 3.72 µM (active) in assay [1]; 5.9 µM (active) in [8]; 9.35 µM (active) in [9]; 2.98 µM (active) in assay [3]; 12.2 µM (active) in assay [10]; 7.6 µM (active) in [6]. The Potency result in assay [2], in [4] and in assay [5] was “inactive” in each case. Further, in assay [7], the compound was called inactive.
Consider `CCCC[C@@H]1CC[C@H]2CCCC(CCCO)N12` (some centres not stated), for which the Potency entry in [1], in assay [2], in assay [8], in assay [9], in assay [3] and in [10] was “inactive” throughout. For the same compound, the Potency entry in assay [4], in assay [5] and in assay [6] was “inactive” in each case. The compound was classed as inactive in assay [7].
Turning to `c1ccc2nc3c(cc2c1)[nH]c1ccccc13`, the Potency entry in [1], in assay [2], in assay [8], in [9], in assay [3] and in [10] was “inactive” throughout. The Potency result in [5] and in [6] was “inactive” each time. In assay [4], the Potency was 16.6 µM (active). Besides, in assay [7], the compound was called inactive.
`CO[C@@H](/C=C/CC/C=C/C(=O)O)[C@@H](O)[C@H](C)/C=C(\C)[C@H](O)[C@H](C)C(=O)CCCC1CC(=O)NC(=O)C1`: the Potency result in assay [1], in assay [2], in assay [8], in [9], in assay [3] and in assay [10] was “inactive” each time. For the same compound, the Potency entry in assay [4], in [5] and in assay [6] was “inactive” in each case. For the same compound, in [7], the compound was classed as inactive.
As for `C/C1=C\CC(=O)/C=C/C=C\c2csc(n2)[C@@H](C)NC(=O)C[C@@](S)([C@@H](C)C(=O)O)CC1`, in assay [7], the result was inactive.
In the case of `CC[C@H](C)[C@H]1NC(=O)[C@@H](NC(=O)C(C)[C@H](O)C(C)C)[C@@H](C)OC(=O)C2COC(=O)CNC(=O)/C=C\[C@]3(CO3)[C@@H](C)Oc3ccc(cc3)[C@H](NC1=O)C(=O)N(C)C(Cc1ccccc1)C(=O)NC(C(C)O)C(=O)N2` (some centres not stated) (X2-T[d(aIle)][X3][ξNMeF][ξT][ξS]; ester 1-C; linker 3-6 via G), the Potency result in assay [1], in [2], in assay [8], in assay [9], in assay [3] and in assay [10] was “inactive” each time. For the same compound, the Potency entry in [4], in assay [5] and in [6] was “inactive” throughout. For the same compound, the outcome in assay [7] was inactive.
On to `C=C(C)[C@H]1C(=O)c2c3c(cc4c5c(n1c24)[C@@]1(C)[C@@H](CC[C@H]2[C@](C)(/C=C/C=C(\C)C(=O)O)[C@@H](O)CC[C@@]21C)C5)C1=CC(C)(C)OC(C)(C)[C@H]1[C@@H]3O`, for which the values for the Potency in assay [9], in assay [3] and in [4] were 16.6 µM (active), 6.66 µM (active) and 16.6 µM (active), respectively. Further, the Potency result in assay [10] is “inactive”.
On to `CC(C)CC1C(=O)O[C@H](C(C)C)C(=O)N(C)C(CC(C)C)C(=O)O[C@@H](C(C)C)C(=O)N(C)C(CC(C)C)C(=O)O[C@H](C(C)C)C(=O)N(C)C(CC(C)C)C(=O)O[C@@H](C(C)C)C(=O)N1C` (some centres not stated), for which the Potency in [1] is 2.35 µM (active); in assay [8], 9.35 µM (active); in assay [9], 9.35 µM (active); in assay [4], 7.41 µM (active); in assay [5], 14.7 µM (active); in assay [6], 42.8 µM (active). The Potency entry in assay [10] is “inactive”. In addition, the call in assay [7] was inactive.
For `C[C@]12CC(O)C3[C@@H](CCC4C[C@@H](O)CC[C@@]43CO)[C@@]1(O)CC[C@@H]2C1=CC(=O)OC1` (some centres not stated), the Potency was 13.2 µM (active) in assay [1]; 18.7 µM (active) in assay [8]; 26.4 µM (active) in assay [9]; 9.41 µM (active) in [3]; 13.5 µM (active) in assay [6]. For the same compound, the Potency result in assay [2], in [4] and in assay [5] was “inactive” in each case.
Turning to `C/C=C1/CN2C3CC1C1=CCC(=O)N4c5ccccc5[C@@]3(C[C@@H]2C2=C[C@H]3C5CC6N(CC[C@@]67c6ccccc6N(C2=O)[C@@H]37)C/C5=C/C)[C@H]14` (some centres not stated), the Potency in [1] was 7.43 µM (active); in [8], 16.6 µM (active); in assay [10], 21.7 µM (active); in [6], 42.8 µM (active). Further, the Potency entry in [2] and in assay [4] was “inactive” in each case.
